# Measurements: ChEMBL document CHEMBL3433997, “St. Jude Leishmania screening dataset” (2016)
# Columns and labels:
# Format in all cases: functional
# [1] = biological target: Solute carrier family 2, facilitated glucose transporter member 1 (Homo sapiens) (UniProt P11166); experiment: ST_JUDE_LEISH: Cytotoxicity at 2uM final concentration against transgenic Leishmania Mexicana promastigotes LmGLUT1 that are glucose transport deficient and complemented with the human glucose transporter GLUT1. Activity is measured by DNA content using SYBR green in vitro
# Chain of Solute carrier family 2, facilitated glucose transporter member 1 (Homo sapiens) (P11166 whole entry): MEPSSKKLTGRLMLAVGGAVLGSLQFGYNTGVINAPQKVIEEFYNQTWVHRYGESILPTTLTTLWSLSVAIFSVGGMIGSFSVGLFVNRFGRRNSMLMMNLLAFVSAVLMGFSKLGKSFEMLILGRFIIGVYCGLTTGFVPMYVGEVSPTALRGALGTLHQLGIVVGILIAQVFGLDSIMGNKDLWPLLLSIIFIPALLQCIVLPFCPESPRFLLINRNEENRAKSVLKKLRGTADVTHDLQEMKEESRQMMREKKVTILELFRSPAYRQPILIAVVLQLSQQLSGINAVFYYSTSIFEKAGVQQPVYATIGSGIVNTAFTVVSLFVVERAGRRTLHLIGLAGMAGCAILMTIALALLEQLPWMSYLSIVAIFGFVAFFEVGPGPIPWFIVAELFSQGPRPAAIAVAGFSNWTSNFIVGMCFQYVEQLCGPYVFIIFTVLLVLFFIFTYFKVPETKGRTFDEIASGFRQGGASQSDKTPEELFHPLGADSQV
# [2] = biological target: Hexose transporter 1 (Plasmodium falciparum) (UniProt O97467); experiment: ST_JUDE_LEISH: Cytotoxicity at 2uM final concentration against transgenic Leishmania Mexicana promastigotes LmPfHT that are glucose transport deficient and complemented with the Plasmodium falciparum hexose transporter. Activity is measured by DNA content using SYBR green in vitro
# [3] = biological target: Glucose transporter (Leishmania mexicana) (UniProt O61059); experiment: ST_JUDE_LEISH: Cytotoxicity at 2uM final concentration against transgenic Leishmania Mexicana promastigotes LmGT2 that are glucose transport deficient and complemented with the L. Mexicana glucose transporter 2. Activity is measured by DNA content using SYBR green in vitro
SMILES,inhibition [1] [%],inhibition [2] [%],inhibition [3] [%]
CCN(CCCN1CCCCC1)c1cc(C)nc(Nc2cccc(OC(F)(F)F)c2)n1,1.17,1.62,2.65
Cc1[nH]c(/C=C2\C(=O)Nc3ccc(S(=O)(=O)Cc4c(Cl)cccc4Cl)cc32)c(C)c1C(=O)N1CCC[C@@H]1CN1CCCC1,1,0.58,2.26
O=[N+]([O-])c1ccc(/C=N/Nc2cc(-c3ccccc3)nc3ccccc23)o1,9.16,7.41,5.71
OCc1ccc(-c2cncc(Nc3ccc(F)c(Cl)c3)c2)cc1,3.7,4.21,1.04
O=C1NC(=O)C(c2cccc(NC(=O)c3ccncc3)c2)=C1c1ccccc1,1.05,1.65,-4.34
Cn1nc(-c2cccc(CNC3CCc4ccccc43)c2)c2cnc(NC3CCCC3)nc21 (centres undefined),2.84,5.46,3.3
Cc1ccc2cc(NCCCCCCCCON3C(N)=NC(N)=NC34CCCCC4)ccc2n1,8.51,8.23,9.59
Cc1ccc([S+]([O-])Cc2ccc(Cl)cc2)cc1 (centres undefined),-0.22,-0.65,1.2
Nc1c(Cl)cc(C(O)CNCCCCCCOCCc2ccc(CO)s2)cc1Cl (centres undefined),2.77,1.49,2.21
Fc1cc(Cl)ccc1Nc1ccnc(Nc2ccc3cn[nH]c3c2)n1,12.7,10.7,5.1
Cc1csc2nc(C(C)c3ccc(NC(=O)c4cccs4)cc3)oc(=O)c12 (centres undefined),1.03,-0.57,-0.38
O=C1OC2(CN1CC1CCN(Cc3ccc(O)cc3Cl)C1)c1ccccc1-c1ccccc12 (centres undefined),0.5,-2.55,2.67
O=C(Nc1cccc(CN2CCCN(Cc3cccc(O)c3)CC2)c1)c1ccc2ccccc2c1,1.01,1.53,-2.82
CCCCOc1ccc(CNCCCCCCNCc2ccc(OCCCC)c3ccccc23)c2ccccc12,104,102,103
CCCNC(=O)CN1CN(c2ccccc2)C2(CCN(C(=O)c3ccc(C(C)(C)C)cc3)CC2)C1=O,-0.42,1.19,-0.87
COc1ccc2[nH]c(C)cc(=NN=Cc3ccncc3)c2c1,3.45,-0.44,4.43
CNCCCNCc1ccc(-c2ccc(F)c(Cl)c2)o1,0.54,1.28,0.56

SMILES,inhibition [1] [%],inhibition [2] [%],inhibition [3] [%]
CN1CCN(Cc2nc(-c3ccc4c(Nc5ccc(F)c(O)c5)ccnc4c3)cs2)CC1,7.7,1.76,0.94
CCS(=O)(=O)c1ccc(OC)c(Nc2nccc(-c3c(-c4cccc(NC(=O)c5c(F)cccc5F)c4)nn4ncccc34)n2)c1,6.13,3.41,2.02
COc1ccc2ncc(F)c(CCN3C4CCC3CC(NCc3ccc5c(c3)OCCO5)C4)c2n1 (centres undefined),59.9,71.9,79.2
O=C(c1ccc(-c2ccc(Cl)cc2)o1)N1CCc2cc3nccc(N4CCN5CCC[C@H]5C4)c3cc21,-1.09,0.64,0.64
Cc1cc(N)cc2nc(-c3ccc(N)cc3)[nH]c12,3.09,2.43,1.68
O=C1c2ccccc2C(=O)N1c1ccc(S(=O)(=O)N2CCOCC2)cc1,8.7,6.66,8.08
CC(C)(C)Oc1ccc(CC2NC3(C(=O)N(Cc4ccc(C(C)(C)C)cc4)c4ccccc43)C3C(=O)N(c4ccc(Br)cc4)C(=O)C23)cc1 (centres undefined),-1.37,3,0.37
CCCNc1ccc2nccc(CCN3CCC(NCc4ccc5c(n4)NC(=O)CS5)CC3)c2n1,3.5,2.84,8.69
N#CN1CC[C@H](CS(=O)(=O)c2cccc(Br)c2)C1,6.21,4.67,2.05
COc1ccc(CNC2CCN(C)CC2)cc1-c1ccc(S(=O)(=O)NCCc2ccccn2)c(F)c1,3.16,2.16,4.77
CC(C)Cc1ccc(N2CCN(CCCCNC(=O)c3ccc(NC(=O)c4cc(C(F)(F)F)cc(C(F)(F)F)c4)cc3)CC2)cc1,0.41,1.08,-0.64
CCCNC(=O)c1cncc(-c2ccc(CNCCCc3ccccc3)cc2)c1,1.92,1.6,0.59
COc1ccc(-c2ccccc2CNC2Cc3ccccc3C2)cc1S(=O)(=O)NCCN1CCCC1,2.56,0.5,2.53
CC1CC(NCCCNc2cc(=O)c3ccccc3[nH]2)c2c(Cl)c(Cl)cc(Cl)c21 (centres undefined),5.21,3.08,1.22
COc1cc(C(=O)N2CCN(C(C)C)CC2)ccc1CN(C)CCCN1CCN(c2cccc(Cl)c2Cl)CC1,0.76,0.33,0.31
Cc1ccccc1C1CCN(C2CCC(NC(=O)/C=C/c3cccc(Cl)c3Cl)CC2)CC1 (centres undefined),4.12,1.26,4.18
